# Most compounds without a hit are left out; they make up all but 2.8% or so of the library.
# GLP-1R agonist – agonists of human GLP-1 receptor. HEK293 GLP-1R CRE-luciferase, luminescence, 4-6 h; cells express a hypersensitive GLP-1R form. P43220. Potency, µM (doses to about 45.6 µM), for inactives: at the top dose activation, usual class: activators. 0.007% of 380,000 active. AID 624172; also: potency is read from the fitted curve at half-maximal effect; % of control where 0% means no effect
# HEK293 tox – cytotoxicity counter-screen for GLP-1 receptor inverse agonists; Potency, µM (titrated, usually from 38.3 µM), for inactives: at the top dose activity change, negative = inhibition, most hits filed as inhibitors; HEK293 cAMP-luciferase reporter cells, luminescence, 24 h; 0.13% of 410,000 active;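 also: loss of luciferase light is scored as toxicity; potency is read from the fitted curve at half-maximal effect; % is scaled to controls: 0 for no effect and ±100 for the full control effect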
#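 A 23 nL compound transfer followed 12 hours of cell culture at 37 deg C; exposure then lasted 24 hr. Luciferase assay detection reagent was dispensed and plates read for luminescence after a 12 min room-temperature wait.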
# GLS inhibitor – blocks human kidney-isoform glutaminase activity; 0.21% of 410,000 active; O94925; AID 624170; Potency, µM (titrated, usually from 45.5 µM), inactives show at the top dose activity change, negative = inhibition, most hits filed as inhibitors; GLS enzymatic activity, qHTS titration; also: potency is read from the fitted curve at half-maximal effect; % is scaled to controls: 0 for no effect and ±100 for the full control effect
#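 Two-point fluorescence kinetic (t0, 30 min RT) for hKGA; glutamate detected via glutamate oxidase–HRP–Amplex Red. Substrate: 1 mM L-glutamine solution; buffer 45 mM KH2PO4, pH 8.2.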
# hERG WT inh – inhibitors of human wildtype KCNH2 potassium channel; Q12809; U2OS, BacMam KCNH2, thallium flux FluxOr; stronger effect = lower value; activity change, % at 1.84 µM; 0.37% of 340,000 active; AID 720551;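 active = maximum activity change below -70%; inconclusive = maximum activity change between -70% and -50%; inactive = maximum activity change above -50%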; also: % is scaled to controls: 0 for no effect and ±100 for the full control effect
#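 U2OS cells were transduced with wild-type KCNH2 virus (2.03 x 10^8 / mL) for 4 h at room temperature, then cultured overnight at 37 C. Thallium flux was read with FluxOr dye. Rate constants were normalized to DMSO controls.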
# GLP1R inv ag – inverse agonists of human GLP-1 receptor; AID 624417; 1.6% of 410,000 active; HEK293 GLP-1R CRE-luciferase, luminescence, 24 h; GLP-1R form is constitutively active; P43220; Potency, µM (series often up to 38.3 µM), inactives show at the top dose activity change, negative = inhibition, actives largely listed as inhibitors; also: potency is read from the fitted curve at half-maximal effect; % is scaled to controls: 0 for no effect and ±100 for the full control effect; nearly all actives have a fitted effect of over 55% in size
#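 Readout was luciferase luminescence, measured 12 min after detection reagent at room temperature. Beforehand, GLP-1R reporter HEK293 cells had sat 12 h, then received compounds for 24 hr at 37 deg C.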
# KCNH2 3.1 block – inhibitors of human KCNH2 3.1 potassium channel isoform; U2OS KCNH2 3.1, thallium flux FluxOr; stronger effect = lower value; activity change, % (tested at about 1.8 µM); 0.95% of 340,000 active; AID 720553;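 active = maximum activity change below -70%; inconclusive = maximum activity change from -70% to -50%; inactive = maximum activity change above -50%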;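 also: thallium influx rate constant from kinetic fluorescence after stimulation buffer; % is scaled to controls: 0 for no effect and ±100 for the full control effect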
#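 We transduce U2OS cells with the mutant 3.1 virus, culture them overnight, load FluxOr with Red40 quencher for 45 min, then add stimulation buffer and read kinetically for 2 min to derive a normalized rate constant.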
# * = called active by the depositor; u = inconclusive; x = not tested or not shown; [ ] = dose if it differs, or a comment. Unless noted, calls follow the shape of the dose curve; as a rule, active = well fitted curve in the direction sought with a large enough effect; inconclusive = small, poorly fitted or top-dose-only effect, or another doubt; inactive = no such curve, though single readings can be large; an effect the other way counts as inactive or inconclusive.
SMILES,GLP-1R agonist,HEK293 tox,GLS inhibitor,hERG WT inh,GLP1R inv ag,KCNH2 3.1 block
Cc1cccc(-c2ccc3c(c2)C2CC3CCN2Cc2ccc3c(c2)OCO3)c1 (centres undefined),-2%,14%,-8%,-13,-11%,-76*
CN(CC1CCCN(CCc2ccc(Cl)cc2)C1)C(=O)c1ccco1 (centres undefined),9%,6%,-1%,-37,u,-79*
CCc1ccccc1NC(=S)NCCSc1ccc(Cl)cc1,11%,u,6%,-16,7.1µM*,2
CC(CN1CCOCC1)C(Cc1ccccc1)(Cc1ccccc1)C(=O)N1CCCC1 (centres undefined),-5%[110 µM],x,9%[99.4 µM],x,x,x
O=C(c1ccc2c(c1)CCN2S(=O)(=O)c1ccc(Cl)cc1)N1CCN(c2ccccc2)CC1,x,-1%,2%,x,u,x
CC(NC(=O)c1ccc2c(c1)OCO2)c1ccccc1 (centres undefined),7%,1%,-20%,3,0%,-2
CCOC(=O)c1noc2nc(C)n(Cc3cccc(C#N)c3)c(=O)c12,x,20%,0%,x,-5%,x
CC(C)C[C@@H](CN1CCCC1CN1C(=S)NC[C@@H]1Cc1ccc(O)cc1)N1C[C@H](Cc2ccccc2)N(CCc2ccccc2)C1=S (some centres undefined),-2%,8%,9%,-71*,u,-49
CCC(=O)Nc1cccc(-c2nnc(SCC(=O)NCc3ccco3)n2C)c1,-2%,-7%,-4%,0,1%,3
CCn1c(NCc2ccc(N(C)C)cc2)nc2ccccc21,18%,3%,-3%,10,0%,5
CCN(CC)c1ccc(NC(=O)COCc2cc(-c3ccc4c(c3)OCO4)on2)c(C)c1,x,1%,15%,x,-4%,x
CN1CCN(CCOCCOc2c(Cl)cc(Cl)cc2Cl)CC1,-3%,25%,0%,11,11µM*,-1
CCCC1=NN(C(=O)C(=O)Nc2ccc(Br)cc2)C(O)(C(F)(F)F)C1 (centres undefined),12%,u,10%,-1,7.1µM*,-4
O=C(C[C@H]1C[C@H](C(=O)N2CCOCC2)[C@@]2(CCC3CCCC3)c3[nH]c4cc(-c5ccco5)ccc4c3CCN2C1=O)NCCC1=CCCCC1,-1%,-15%,1%,-36,10µM*,-11
CCOC(=O)[C@H]1[C@H]2COc3ccc(Cl)cc3[C@@H]2N2C(=O)c3cc(Br)ccc3NC(=O)[C@@]12C,-2%,1%,3%,-22,3.5µM*,-49
CC1(C)CC2CC(C)(CN2S(=O)(=O)c2ccc(C(=O)Nc3ccc(Cl)c(S(=O)(=O)N4CCOCC4)c3)cc2)C1 (centres undefined),-17%,-12%,-2%,-1,3.5µM*,-12
CCCCCCCCCCCCCCCC(=O)OC[C@@H](NC(=O)C(Cl)Cl)[C@H](O)c1ccc([N+](=O)[O-])cc1,-3%,x,19%,x,x,x
CC(C(=O)Nc1cc(Cl)cc(Cl)c1)N1CCCC1 (centres undefined),13%,3%,12%,3,13µM*,-4
CCCc1cc(=O)[nH]c(SCc2nc(-c3ccc(C)cc3)no2)n1,x,2%,8%,x,10%,x
COc1ccccc1CN1CN(S(=O)(=O)c2ccccc2)c2nc3ccccc3nc21,9%,-25%,-11%,-13,2.8µM*,-6
COc1ccc(/C=C/C(=O)C2(O)CCCCC2)cc1,6%,u,3%,-3,10µM*,-7
CCc1cccc(CC)c1-n1c(SCC(=O)N2CCCc3ccccc32)nc(O)cc1=O,-1%,-18%,u,5,10µM*,13
COc1ccccc1OCCN(C#N)c1nc(N(C)C)nc(N(C)C)n1,-1%,8%,8%,1,u,-84*
COc1ccccc1N(CC(=O)N1CCC(C)CC1)S(=O)(=O)c1ccc(C)cc1,0%,4%,3%,x,2%,x
CSc1ncccc1C(=O)OC(C)C(=O)Nc1cccc(S(=O)(=O)N2CCOCC2)c1 (centres undefined),3%,-6%,-10%,-315*,68%,4
SMILES,GLP-1R agonist,HEK293 tox,GLS inhibitor,hERG WT inh,GLP1R inv ag,KCNH2 3.1 block
CCOc1ccccc1NC(=O)c1ccc2c(Cl)c3c(nc2c1)CCCC3,-2%,5%,0%,x,-4%,x
COc1cc(-c2nc3ccc(C)cn3c2NCc2ccccc2)ccc1SC1CCCCC1,0%,-15%,15%,-3,4µM*,u
CC(C)N(Cc1nc(-c2ccccc2)no1)C(=O)c1ccc(Cl)cc1,1%,1%,10%,-1,11µM*,15
CCOC(=O)C1CCN(S(=O)(=O)c2cc(-c3cc(C)no3)ccc2OC)CC1,x,-9%,-4%,x,8%,x
CC(COc1ccccc1)N1CCC(CO)(CCc2ccccc2)CC1 (centres undefined),-2%,u,-12%,u,u,-101*
c1ccc2[nH]c(NCc3ccc4c(c3)OCO4)nc2c1,6%,-16%,17%,-126*,-21%,-11
CC(C)(C)OC(=O)NCc1ccc(CNC(=O)c2[nH]cnc2C(=O)N[C@@H](Cc2ccccc2)C(=O)OC(C)(C)C)cc1,2%,-7%,-4%,-7,u,-20
O=C(CN(Cc1ccco1)C(=O)c1cc(=O)[nH]c2ccccc12)Nc1ccccc1Br,-2%,-7%,1%,-3,-7%,1
C=CCn1c(CCNC(=O)c2cccs2)nnc1SCC(=O)c1cccc([N+](=O)[O-])c1,3%,1%,4%,-21,0%,-4
O=C(Nc1ccc(F)cc1)[C@H](Cc1ccccc1)N1Cc2ccccc2C1=O,-1%,5%,0%,x,u,x
O=C(NCc1ccc2c(c1)OCO2)c1ccc(CSCc2ccccc2Cl)o1,3%,2%,-1%,-12,10µM*,7
C[N+]1=C(/C=C/Nc2ccccc2Cl)C(C)(C)c2ccccc21,6%,-7%[1.53 µM],-7%,-80*,-14%,-23
CC1CCCN(C(=O)Cn2c(=O)n(CC3CCC(C(=O)NC(C)C)CC3)c(=O)c3sccc32)C1 (centres undefined),x,-3%,0%,x,8%,x
O=C(CSc1nnc(SCc2ccccc2)s1)NNC(=S)Nc1ccccc1,-15%,15%,51%,-85*,2%,-1
CCCCN(C)C(=O)c1ccc2c(c1)N(Cc1ccc(F)cc1)C(=O)c1ccccc1S2(=O)=O,x,u,-8%,x,u,x
CN(c1cccc(NC(=O)CN(c2cccc(Cl)c2)S(=O)(=O)c2ccc(Cl)cc2)c1)S(C)(=O)=O,3%,27%,5%,-4,7.9µM*,-9
CCOc1ccccc1CNC(=O)CCCN1C(=O)CCn2nc(-c3cccn3C)cc21,x,-10%,-4%,x,-19%,x

# Bioassay records (PubChem)
